Screens: PubChem, Sanford-Burnham Center for Chemical Genomics
TNAP pNPP inh – inhibitors of human tissue-nonspecific alkaline phosphatase; P05186; purified TNAP, pNPP hydrolysis, absorbance 405 nm; inhibition, % at 20 µM; 21,000 tested, under 10 active;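 also: 0% = DMSO only wells and 100% = 1 mM levamisole wells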
Target sequence (P05186 whole entry, looked up): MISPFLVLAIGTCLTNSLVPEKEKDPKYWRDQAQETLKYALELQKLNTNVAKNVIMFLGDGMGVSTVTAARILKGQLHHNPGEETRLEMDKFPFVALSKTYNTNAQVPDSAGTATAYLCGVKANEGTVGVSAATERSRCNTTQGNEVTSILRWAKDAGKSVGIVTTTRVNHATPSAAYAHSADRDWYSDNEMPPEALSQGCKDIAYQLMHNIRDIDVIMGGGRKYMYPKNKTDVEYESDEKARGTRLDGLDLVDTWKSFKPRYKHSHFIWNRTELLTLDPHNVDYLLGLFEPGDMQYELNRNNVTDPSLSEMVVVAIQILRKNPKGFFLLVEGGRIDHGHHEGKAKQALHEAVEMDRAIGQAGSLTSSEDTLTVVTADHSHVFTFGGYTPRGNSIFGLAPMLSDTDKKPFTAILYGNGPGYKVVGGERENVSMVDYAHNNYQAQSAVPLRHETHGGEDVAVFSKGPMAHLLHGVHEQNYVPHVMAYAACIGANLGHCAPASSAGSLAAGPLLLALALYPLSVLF
TNAP Pi inh – blocks human TNAP phosphate release; P05186; purified TNAP, pNPP, malachite green phosphate absorbance; inhibition, % at 20 µM; 21,000 tested, under 10 active
Active calls of the source: *. A selection follows.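 The calls were made as follows: active = inhibition above 50% at the 20 µM single-dose screen; inactive = the rest.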

SMILES	TNAP pNPP inh	TNAP Pi inh
Nc1nnc(SCCOc2ccc(Br)cc2)s1	1	6
Cn1c(C(C#N)C2=C(Cl)C(=O)N(c3ccccc3)C2=O)nc2ccccc21 (stereo not given)	0	0
O=C(O)Cn1c(P(=O)(O)c2ccccc2)nc2ccccc21	6	20
COC(=O)c1ccc(Oc2nc3ccccc3n3c(C)nnc23)cc1	-1	-22
COc1cccc(OC)c1-c1nn2c(-c3ccccc3Cl)nnc2s1	0	0
CCOC(=O)c1sc(C)c2c(=O)n(CCCN3CCOCC3)cnc12	6	10
COc1ccc(OC)c(C2NC(=O)c3sc(=S)n(-c4ccccc4)c3N2)c1 (stereo not given)	4	9
CCCC(=O)Nc1ccccc1NC(=O)CN(C)S(=O)(=O)c1ccccc1	6	16
Cc1cc(-c2nn3c(C)nnc3s2)ccc1NC(=O)C(C)(C)C	3	6
CC(C)COC(=O)n1c(SCC(=O)N(C)C)nc2ccccc21	4	13
Cc1oc(-c2nc3ccccc3n2C)cc1C(=O)c1ccccc1	-4	-37
O=C(O)C1CSC(CCc2ccccc2)N1 (stereo not given)	0	0
CCOC(=O)CSc1nc(N(C)C)nc(N(C)C#N)n1	-9	-10
CC(C)OC(=O)c1c2nc3ccccc3nc2n2c1[nH]c(=O)c1ccccc12	0	-1
O=C(CSCCO)Nc1ccc(C2CCCCC2)cc1	3	13
